From PubChem BioAssay
Sampled rows, rich in hits. Any-hit rate of the full collection: about 1.4%.
Giardia FBPA inh = Giardia lamblia aldolase inhibition | purified Giardia FBPA | Potency, µM (doses to about 59.6 µM), for the others: at the top dose activity, negative = inhibition, actives largely listed as inhibitors | 290,000 tested, 0.71% active; note: % is set by controls: 0 for no effect and ±100 for the full control effect; nearly all actives have a fitted effect of over 55% in size
Target sequence (A8B2U2 whole entry, looked up): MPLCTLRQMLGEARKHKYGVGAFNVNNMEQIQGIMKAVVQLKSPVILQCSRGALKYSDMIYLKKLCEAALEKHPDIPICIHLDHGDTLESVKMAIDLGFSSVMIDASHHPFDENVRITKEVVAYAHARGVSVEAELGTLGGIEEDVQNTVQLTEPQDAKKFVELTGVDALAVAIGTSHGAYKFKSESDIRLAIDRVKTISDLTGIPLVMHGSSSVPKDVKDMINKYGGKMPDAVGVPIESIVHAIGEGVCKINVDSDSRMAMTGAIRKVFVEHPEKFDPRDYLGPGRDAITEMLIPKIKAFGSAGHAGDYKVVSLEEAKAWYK
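40 nM FBPA preincubated 10 min at RT with compound (up to 57.5 uM final), then substrate plus GAPDH/TPI/NAD/arsenate coupling and diaphorase/resazurin added. Fluorescence read after 20 min at RT, 525/598 nm.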
AmpC no deterg = AmpC beta-lactamase inhibition without detergent | P00811 | AmpC nitrocefin hydrolysis, absorbance 480 nm, 0.0001% Triton | Potency, µM (highest dose often 57.1 µM), inactives show at the highest dose activity change, negative = inhibition, usual class: inhibitors | 330,000 tested, 0.52% active | AID 485341;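 note: plate controls were no compound for no effect and no enzyme for full effect; nearly all actives have a fitted effect of over 20% in size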
Target sequence (P00811 whole entry, looked up): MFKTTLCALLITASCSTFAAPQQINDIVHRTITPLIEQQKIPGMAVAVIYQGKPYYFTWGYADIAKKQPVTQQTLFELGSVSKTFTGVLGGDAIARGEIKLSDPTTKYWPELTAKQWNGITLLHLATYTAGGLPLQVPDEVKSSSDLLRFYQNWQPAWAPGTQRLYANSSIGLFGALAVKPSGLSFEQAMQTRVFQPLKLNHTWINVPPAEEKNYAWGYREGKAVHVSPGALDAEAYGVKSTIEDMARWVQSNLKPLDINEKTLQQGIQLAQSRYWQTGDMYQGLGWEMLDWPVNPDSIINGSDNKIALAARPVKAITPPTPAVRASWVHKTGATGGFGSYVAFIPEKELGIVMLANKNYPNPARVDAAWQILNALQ
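20 mM phosphate pH 7.0 + 0.01% (detergent screen) or 0.0001% Triton X-100; 5.3 nM AmpC reagent; cpd preinc 15 min RT; nitrocefin (800 uM stock) to start; A480 q20 s × 4 min; Activity was normalised to no-enzyme and no-compound control wells.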
SARS PLP yeast = inhibitors of SARS-CoV papain-like protease in yeast; 330,000 tested, 0.19% active; S. cerevisiae expressing SARS-CoV PLpro, growth rescue; Potency, µM (series often up to 32.9 µM), without a hit: at the top dose activity, positive = growth rescue, hits mostly activators; calls by dose curve; note: 0% is about no effect; nearly all actives have a fitted effect of over 55% in size
AmpC detergent = blocks E. coli AmpC beta-lactamase in detergent assay. AmpC hydrolysis of nitrocefin, absorbance 480 nm, 0.01% Triton. 370,000 tested, 0.041% active. AID 485294. Potency, µM (series often up to 114 µM), for the others: top-dose activity change, negative = inhibition, usual class: inhibitors. P00811;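 note: 0% = no-compound wells and -100% = no-enzyme wells; nearly all actives have a fitted effect of over 25% in size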
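AmpC (5.3 nM in the dispensed reagent) in 20 mM phosphate pH 7.0 with 0.01% (detergent screen) or 0.0001% Triton X-100 was preincubated with compounds for 15 min at room temperature. Nitrocefin was then added from an 800 uM solution, and hydrolysis was followed at 480 nm.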
NS1 function inh = inhibitors of influenza NS1 protein function. Potency, µM (highest dose often 46.1 µM), for the others: at the highest dose activity, positive = more growth. 270,000 tested, 0.4% active. AID 2326; calls by dose curve; note: actives are rising curves; nearly all actives have a fitted effect of over 50% in size
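Read-out: OD600 growth recovery of NS1-expressing budding yeast. Cells grown overnight at 30C in -URA glucose medium, washed, resuspended and diluted 1:100 in 2% galactose assay medium, pH 6.0. Same strain lacking NS1 served as positive control.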
* marks the source's active call; other numbers are inactive results; ? = inconclusive; nt = not tested or not shown. Unless noted, calls come from the whole dose curve; as a rule, active = well fitted curve in the direction sought with a large enough effect; inconclusive = small, poorly fitted or top-dose-only effect, or another doubt; inactive = no such curve, though single readings can be large; an effect the other way counts as inactive or inconclusive. Potency is the fitted concentration of half-maximal effect.

SMILES | Giardia FBPA inh | AmpC no deterg | SARS PLP yeast | AmpC detergent | NS1 function inh
CCc1nnc(NC(=O)c2ccc(S(=O)(=O)N3CCc4ccccc4C3)cc2)s1 | 10.6% | -5.8% | -5.8% | -8.6% | 6.8%
CC(C)CN1C(=O)/C(=C/c2cccs2)NC1=S | -10.0% | -25.4% | -17.2% | -7.4% | -7.4%
CCOC(=O)c1cc2c(ccn2C)n1CC(=O)N1CCN(c2ccccc2)CC1 | -24.8% | 60.9% | 5.8% | 31.6µM* | ?
CCN1CCN(C(=S)c2ccc(Cl)cc2)CC1 | 3.97µM* | -23.0% | 6.1% | -11.2% | 1.5%
CC1CCCCN1S(=O)(=O)c1ccc(C(=O)Nc2nnc(C3=COCCO3)o2)cc1 (stereo not given) | nt | -40.7% | 0.1% | -3.7% | 7.5%
Nc1ccc(Cl)c(S(=O)(=O)Nc2cccc(Cl)c2)c1 | 0.5% | -45.3% | -0.9% | 4.0% | nt
Cn1c(SCC(=O)Nc2ncc(C(F)(F)F)cc2Cl)nnc1-c1ccc(Cl)cc1 | -0.6% | 7.7% | -30.0% | -10.5% | 18.5%
N#CCCN(C(=O)COC(=O)c1cc(=O)c2ccccc2o1)c1ccccc1 | nt | -12.0% | 3.9% | -0.5% | nt
COc1cccc(NC(=S)N(CCCN2CCCC2)Cc2cccn2Cc2ccc(Cl)cc2)c1 | 0.1% | 160.3% | -1.4% | 1.4% | nt
O=C(COC(=O)c1ccc(O)cc1)NCCc1c[nH]c2ccccc12 | nt | -34.2% | 1.8% | -4.0% | nt
COc1ccc(OC)c(C(=O)N2CCCC(Nc3ccc(F)cc3)C2)c1 (stereo not given) | 5.1% | 17.2% | -1.1% | ? | 2.0%
CC12CN3CC(C)(CN(C1)C3c1c[nH]c3ccccc13)C2=O (stereo not given) | -0.4% | -1.6% | 0.5% | -12.9% | 1.9%
COC(=O)C(CC(=O)c1ccc(Cl)cc1)c1ccc(C(C)C)cc1 (stereo not given) | -0.1% | 0.251µM* | -18.9% | 1.1% | -15.6%
COc1ccc(-c2cc(C)no2)cc1S(=O)(=O)NC1CCC(C)CC1 (stereo not given) | nt | nt | nt | 0.0% | nt
O=C1/C(=C\c2cccs2)N=C(c2cccs2)N1Nc1ccccc1 | 13.0% | -5.4% | -15.4% | 0.3% | 4.5%
OCCN1C2=NCCCN2c2ccccc21 | -24.5% | -4.1% | -1.0% | 6.2% | 2.3%
Cc1ccc(CNC(=O)c2ccc3c(O)c(S(=O)(=O)c4ccc(Cl)cc4)c(=O)[nH]c3c2)cc1 | nt | nt | nt | 19.3% | nt
Cc1ccc(C(=O)C[n+]2cccc3ccccc32)cc1 | 0.3% | 0.159µM* | 1.6% | -0.3% | 5.7%
COc1ccc(-c2nc3cnc(OC)nc3n(Cc3cccs3)c2=O)cc1 | -8.4% | nt | nt | nt | nt
O=C1NC(=S)N(c2ccc(F)cc2)C(=O)/C1=C/c1ccco1 | ? | 17.8µM* | -1.0% | 50.1µM* | ?
O=C(CSc1nc2ccccc2s1)Nc1cc(S(=O)(=O)N2CCOCC2)ccc1O | 3.6% | -39.9% | 12.6µM* | ? | 2.5%
Cc1ccc(NN=C2c3ccccc3-c3ccccc32)cc1 | -13.9% | 11.2µM* | -10.3% | ? | -2.5%
O=C(NCc1ccco1)N1c2ccccc2Sc2ccccc21 | 0.0% | -0.2% | -17.0% | -1.7% | -4.4%
CN1CCc2cc(O)cc3c2C1Cc1ccc(O)c(O)c1-3 (stereo not given) | 14.1µM* | nt | nt | nt | 14.9%
CCOc1ccccc1NC(=O)C(CC)Sc1nc2ccsc2c(=O)n1CCC(=O)O (stereo not given) | nt | 19.5% | 2.9% | 1.6% | 22.1%
SMILES | Giardia FBPA inh | AmpC no deterg | SARS PLP yeast | AmpC detergent | NS1 function inh
O=C(Nc1ccc(-n2nncc2-c2ccco2)cc1)c1cc2ccccc2oc1=O | 0.7% | -21.1% | -0.1% | 1.9% | 5.01µM*
N#C/C(=C\c1ccc(-c2ccc(Br)cc2)o1)C(=O)NCCc1c[nH]c2ccccc12 | -1.3% | 8.91µM* | -1.8% | -13.9% | 17.6%
COc1cccc(C(C(=O)NCC2CCCO2)N(CC2CCCO2)C(=O)CN2C(=O)c3ccccc3S2(=O)=O)c1 (stereo not given) | 0.5% | 56.1% | 0.0% | 4.0% | 0.1%
O=[N+]([O-])c1ccccc1S(=O)(=O)Nc1ccn(Cc2c(F)cccc2Cl)n1 | -28.5% | -30.3% | -1.4% | -10.7% | -7.4%
C/C(=N/Nc1nc(-c2ccccc2)cc(-c2ccccc2)n1)c1ccc(N)cc1 | 2.5% | -22.2% | -49.9% | 5.4% | 7.94µM*
CCN(C(=O)COC(=O)c1ccccc1NCCO)c1cccc2ccccc12 | nt | 113.3% | nt | -19.8% | nt
N#C/C(=C/c1cccc(O)c1)C(=O)NCc1ccc(Cl)cc1 | -7.1% | 20µM* | -7.6% | -1.8% | -56.8%
Cc1c(/C=N/NC(=O)CNc2ccccc2)c2ccccn2c1C(=O)c1ccc(Cl)cc1 | 4.8% | 2.51µM* | 4.8% | 0.2% | ?
O=C(c1ccccc1)N1CCN(Cc2c[nH]c3ccccc23)CC1 | 4.3% | -15.5% | 7.9% | -10.8% | 3.2%
O=C(c1ccc(Cl)nc1)N1CCN(S(=O)(=O)c2ccc(Cl)cc2)CC1 | 9.7% | 16.8% | 0.8% | 4.6% | nt
Cc1cc(=O)n(CCc2ccccc2)c(O)c1C#N | ? | 2.51µM* | -17.9% | -3.3% | -8.1%
O=c1cc(-c2ccc(Br)cc2)[nH][nH]1 | -0.5% | -46.5% | 3.5% | 2.4% | 17.4%
Cc1nc(NS(=O)(=O)c2ccccc2)sc1NC(=O)Nc1ccc(Cl)cc1 | -15.1% | 15.8µM* | -1.3% | -13.3% | 8.5%
COc1ccc(/C=C2/C(=O)N(c3nc4ccccc4s3)N=C2CSc2ccc(Cl)cc2)cc1 | -14.2% | 15.8µM* | -5.4% | -11.8% | 11.5%
Cc1ccc(C(=O)N/N=C(\CC(C)C)c2ccccc2)cc1 | 1.3% | -10.6% | -10.8% | -1.0% | 10.5%
C=CCn1c(NS(=O)(=O)c2ccccc2)c(S(=O)(=O)c2ccc(C)cc2)c2nc3ccccc3nc21 | 0.141µM* | -30.2% | ? | 11.8% | ?
O=C1[C@H]2[C@@H](c3ccc(F)cc3)N3C(=O)N(c4cccc(Cl)c4)C(=O)[C@@]3(Cc3ccc(Cl)cc3)[C@H]2C(=O)N1C1CCCCC1 | -4.2% | -39.0% | 7.9% | ? | 12.8%
CN1CCN(C(=S)C(=O)Nc2ccc(Br)cc2)CC1 | 5µM* | -23.5% | 0.3% | -8.2% | 1.7%
CO/C=C\C=C/c1nnn(-c2ccc(Cl)cc2)n1 | -6.4% | 11.2µM* | -77.4% | -4.9% | -44.6%
N#CC1(C#N)CC(C=O)=C(N)C1(C#N)CC(=O)C12CC3CC(CC(C3)C1)C2 (stereo not given) | -2.9% | 15.8µM* | -10.3% | -9.9% | -11.3%
O=C(CSc1nc2ccccc2n1CCc1ccccc1)c1ccc(O)c(O)c1 | ? | 15.8µM* | 3.1% | 2.0% | 9.3%
CC(C)Cc1cc(C(=O)NCCN2CCOCC2)no1 | -1.0% | 0.501µM* | -0.6% | ? | 3.0%
C[C@@H]1O[C@@H](O[C@H]2C[C@@H](O)[C@@]3(CO)[C@H]4[C@H](O)C[C@]5(C)[C@@H](C6=CC(=O)OC6)CC[C@]5(O)[C@H]4CC[C@@]3(O)C2)[C@@H](O)[C@H](O)[C@H]1O | nt | nt | nt | nt | 0.1%
Cc1ccc(S(=O)(=O)N2CCC(C(=O)N[C@@H](C)C(=O)Nc3ccc(F)cc3)CC2)cc1 | 17.6% | 22.6% | 7.3% | -8.9% | 9.7%
